PubChem BioAssay
Active and inactive are the calls of the source.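 The calls were made as follows: active = mean duplicate potentiation above the buffer control mean plus 5 SD of buffer wells; inactive = the rest.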

biological target: Potassium voltage-gated channel subfamily KQT member 2 (Rattus norvegicus) (UniProt O88943); experiment: KCNQ2 thallium flux enhancement – KCNQ2-CHO-K1 cells, selectivity assay for KCNQ1 potentiator project (AID 493009); conditions: FluxOR thallium flux fluorescence, at 10 µM; active compounds read high, scaled: buffer 0, activator control 100;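 also: assay conditions were tuned for KCNQ1 rather than KCNQ2 modulators; signal is max minus min fluorescence divided by baseline after thallium stimulus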
Sequence (O88943 whole entry, looked up): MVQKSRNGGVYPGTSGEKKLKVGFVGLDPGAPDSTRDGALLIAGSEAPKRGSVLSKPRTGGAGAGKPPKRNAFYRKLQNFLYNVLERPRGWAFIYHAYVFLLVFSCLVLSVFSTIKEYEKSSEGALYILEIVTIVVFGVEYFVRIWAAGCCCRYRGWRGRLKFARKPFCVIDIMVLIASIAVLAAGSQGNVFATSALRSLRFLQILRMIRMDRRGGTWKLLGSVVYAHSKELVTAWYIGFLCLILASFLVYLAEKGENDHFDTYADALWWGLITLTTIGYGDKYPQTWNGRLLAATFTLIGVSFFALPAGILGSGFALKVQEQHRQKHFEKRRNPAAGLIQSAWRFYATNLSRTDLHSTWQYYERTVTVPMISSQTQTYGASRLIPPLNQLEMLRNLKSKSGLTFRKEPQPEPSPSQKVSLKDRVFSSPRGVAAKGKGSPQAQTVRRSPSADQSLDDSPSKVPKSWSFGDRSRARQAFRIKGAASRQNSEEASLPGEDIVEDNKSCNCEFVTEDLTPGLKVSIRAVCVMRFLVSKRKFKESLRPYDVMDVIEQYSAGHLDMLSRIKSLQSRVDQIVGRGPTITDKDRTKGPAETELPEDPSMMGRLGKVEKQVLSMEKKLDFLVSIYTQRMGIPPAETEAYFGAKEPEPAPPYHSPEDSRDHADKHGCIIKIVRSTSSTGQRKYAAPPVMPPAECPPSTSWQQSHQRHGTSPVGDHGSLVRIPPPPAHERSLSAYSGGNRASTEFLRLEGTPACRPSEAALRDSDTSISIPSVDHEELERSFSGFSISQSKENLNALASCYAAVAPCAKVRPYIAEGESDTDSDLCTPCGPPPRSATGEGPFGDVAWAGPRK

| SMILES | potentiation | outcome |
| --- | --- | --- |
| Cc1nn(C)c(C(=O)NC(=S)Nc2ccc([N+](=O)[O-])cc2)c1Cl | 196% (active) | – |
| O=C(Nc1cc([N+](=O)[O-])ccc1N1CCCC1)c1cccs1 | – | inactive |
| Fc1ccc(/C=N/NC(=S)Nc2ccc(Cl)cc2)cc1F | – | inactive |
| Cc1ccc(NC2=C(NC(=O)c3ccccc3)C(=O)c3ccccc3C2=O)cc1Cl | – | inactive |
| CCCC(=O)n1nc(-c2ccccc2)nc1N | – | inactive |
| O=C(NC(=S)N1CCN(c2ccccc2)CC1)c1ccccc1 | 281% (active) | – |
| N#C/C=C1/NC(=O)c2ccccc2S1 | 166% (active) | – |
| COc1ccc(CN(C)CC(=O)Nc2ccc(Cl)cc2C(F)(F)F)c(OC)c1 | – | inactive |
| CCN(CC)C(=S)NC(=O)c1ccc(OC)c(Br)c1 | 209% (active) | – |
| Cc1cc(/C=C2\C(=N)N3N=C(C(C)C)SC3=NC2=O)c(C)n1Cc1ccccc1 | – | inactive |
| CCOC(=O)C1=NN(C(=O)c2ccc(OC)cc2)C(O)(c2ccc(Cl)cc2)C1 (stereo not given) | 428% (active) | – |
| CC(CCc1ccccc1)NC(=O)c1ccccc1C(=O)O (stereo not given) | – | inactive |
| CSc1nc(C)c2c(n1)N(c1ccc(C(C)C)cc1)CC2 | – | inactive |
| CC(/C=C1\SC(=S)N(NS(=O)(=O)c2ccccc2)C1=O)=C\c1ccccc1 | 318% (active) | – |
| CCOC(=O)Cc1cc(=O)n2[nH]c(C)c(-c3ccc(Cl)cc3)c2n1 | – | inactive |
| Cc1[nH]n2c(=O)cc(C(C)(C)C)nc2c1-c1ccccc1 | 224% (active) | – |
| COc1cccc(/C=N/n2c(-c3cccs3)n[nH]c2=S)c1 | 265% (active) | – |
| CCOc1ccccc1NC(=O)CCC(=O)Nc1ccccc1OCC | – | inactive |
| Cc1ccccc1-c1nc(Cc2ccc(Cl)cc2)no1 | – | inactive |
| CCC(O)C1CCN(Cc2cn(Cc3ccccc3)nc2-c2cc3ccccc3o2)CC1 (stereo not given) | 230% (active) | – |

| SMILES | potentiation | outcome |
| --- | --- | --- |
| CCOc1ccccc1NC(=O)C(=O)CC(=O)c1ccc(OC)cc1 | 216% (active) | – |
| Cc1cc(/C=N/NC(=O)c2cccs2)c(C)n1-c1ccccc1 | – | inactive |
| O=C(NC(=S)N1CCN(Cc2ccc3c(c2)OCO3)CC1)c1cccc(Br)c1 | 349% (active) | – |
| Cc1ccc(C(=O)NC(=S)N(C)Cc2ccccc2)cc1 | 178% (active) | – |
| S=c1[nH]nc(CSc2nc3ccccc3s2)n1C1CCCCC1 | 147% (active) | – |
| CN1C(=O)/C(=N\OC(=O)c2cccc3ccccc23)c2ccccc21 | – | inactive |
| CS(=O)(=O)c1ccc(C(=O)OCc2nnc(-c3ccc(Cl)cc3)o2)cc1[N+](=O)[O-] | 144% (active) | – |
| CCC1(c2ccc(Cl)cc2)NC(=S)N(c2ccccc2)N1 (stereo not given) | 375% (active) | – |
| CC1=C(C)/C(=N\OS(=O)(=O)c2ccccc2)C=CC1=O | – | inactive |
| C=CCn1c(=S)[nH]c2sc3c(c2c1=O)CCCC3 | 294% (active) | – |
| CSc1nnc(-c2ccccc2)o1 | – | inactive |
| Cc1ccc(Cl)cc1NC(=S)N/N=C/c1cccc2ccccc12 | – | inactive |
| Cc1cc(C)n(CCNS(=O)(=O)c2ccccc2)n1 | – | inactive |
| CCN1C(=O)/C(=C/c2ccc(OCc3ccc(C(=O)O)cc3)c(Cl)c2)NC1=S | 168% (active) | – |
| O=C(NC(=S)Nc1ccccc1N1CCOCC1)c1cccc([N+](=O)[O-])c1 | – | inactive |
| CCc1ccc2c(c1)c(N=NC1=NC(=O)CS1)c(O)n2C | – | inactive |
| O=C(NC(=S)Nc1cccnc1)c1cc2ccccc2o1 | 182% (active) | – |
| CC(C)(C)NC(=O)CN(C(=O)CNC(=O)c1cccs1)c1ccc2c(c1)OCCO2 | – | inactive |
| CCc1ccc(/C=N/NC(=O)Cc2cccn2C)cc1 | – | inactive |
| O=C(Nc1nnc(-c2ccc3c(c2)CCCC3)o1)c1ccccc1Cl | 267% (active) | – |
